Tau filament bind: tau filament binding. P10636. recombinant tau filaments, thioflavin S fluorescence, 15 h; filaments grown with octadecylsulfate alongside compound. Potency, µM (titrated, usually from 57.1 µM). 2% of 71,000 active;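 further: actives lower thioflavin S fluorescence by blocking filaments or displacing dye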
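Assay mix: 1 uM His-tagged tau, 30 uM sodium octadecylsulfate, thioflavine S dye in HEPES/NaCl/DTT buffer. Compound is added prior to the inducer. Fluorescence after 15 h at 37 C.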
p53ts 32C tox: cytotoxicity in p53ts cells at permissive temperature. H1299-p53A138V at 32C, ATP luminescence viability, 24 h. Potency, µM (highest dose often 46.1 µM), hits mostly cytotoxic. 0.93% of 130,000 active. AID 924; further: nearly all actives have a fitted effect of over 55% in size
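Viability by ATPlite luminescence after 24 h compound treatment (up to 46 uM) at the permissive 32C. Cells are H1299 carrying p53 A138V. Scale runs from DMSO basal to 100 uM tamoxifen as full kill; AC50 from Hill fits.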
Luciferase inh: blocks Photinus pyralis firefly luciferase activity; P08659; purified firefly luciferase, luminescence, 8 min; Potency, µM (doses to about 57.1 µM), hits mostly inhibitors; 2.2% of 72,000 active; AID 411; further: nearly all actives have a fitted effect of over 40% in size
Target sequence (P08659 whole entry, looked up): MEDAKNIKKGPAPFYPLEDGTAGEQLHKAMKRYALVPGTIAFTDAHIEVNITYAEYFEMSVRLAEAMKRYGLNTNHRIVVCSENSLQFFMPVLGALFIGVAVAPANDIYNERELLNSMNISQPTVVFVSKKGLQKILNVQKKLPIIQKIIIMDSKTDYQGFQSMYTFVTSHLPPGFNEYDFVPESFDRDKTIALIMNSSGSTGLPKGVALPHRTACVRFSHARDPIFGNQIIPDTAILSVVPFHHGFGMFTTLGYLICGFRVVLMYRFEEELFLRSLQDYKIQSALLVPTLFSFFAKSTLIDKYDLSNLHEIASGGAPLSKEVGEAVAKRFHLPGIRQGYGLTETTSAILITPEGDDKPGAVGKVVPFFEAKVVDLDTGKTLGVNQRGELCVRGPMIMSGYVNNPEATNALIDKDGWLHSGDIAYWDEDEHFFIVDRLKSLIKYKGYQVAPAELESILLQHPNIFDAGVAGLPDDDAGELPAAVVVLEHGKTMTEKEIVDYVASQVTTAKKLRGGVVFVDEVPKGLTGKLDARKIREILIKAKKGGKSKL
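qHTS concentration-response profiling: light output of P. pyralis luciferase with luciferin and 10 uM ATP, imidazole buffer pH 7.2. Read by luminescence after 8-min room-temperature incubation.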
Peg3 imprint: inducers of genomic imprint erasure in mouse ES cells; mouse ES Peg3-LacZ reporter, beta-gal luminescence, 40 h; Potency, µM (titrated, usually from 60.7 µM), hits mostly activators; 0.02% of 110,000 active
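Gelatin-coated wells received 300 freshly trypsinized female ES cells with a Peg3LacZ-Neo reporter on the maternal allele, then incubated 40 hours at 37C. BetaGlo was added for 5 minutes at room temperature before a single luminescence read.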
p53ts 39C kill: p53ts cell cytotoxicity, nonpermissive temperature | H1299-p53A138V viability at 39C, ATP luminescence, 24 h | Potency, µM (top dose mostly 46.1 µM), usual class: cytotoxic | 1.5% of 130,000 active | AID 902; further: nearly all actives have a fitted effect of over 55% in size
Of the large screens only hits and unclear results are named; the others gave an inactive call. Rows were chosen to be rich in hits. Some 3.4% of all compounds tested hit in one or more screens of this group. The call rests on the fitted dose curve; in most records, active means well fitted curve in the direction sought with a large enough effect; inconclusive means small, poorly fitted or top-dose-only effect, or another doubt; inactive means no such curve, though single readings can be large; an effect the other way counts as inactive or inconclusive.

CCOC(=O)c1[nH]c2ccc(OC)cc2c1NC(=S)N1CCN(c2cccc(C)c2C)CC1	p53ts 32C tox 11.2µM, p53ts 39C kill inconclusive (no result: Tau filament bind, Luciferase inh, Peg3 imprint)
O=C(Nc1ccccc1)N1CCC(c2ccccc2)C1 (configuration not stated)	p53ts 32C tox inconclusive, Luciferase inh 16µM, p53ts 39C kill inconclusive
Cc1cccc(C#Cc2ccccc2)n1	Tau filament bind inconclusive, p53ts 32C tox 12.6µM, Luciferase inh 12.6µM, p53ts 39C kill inconclusive
Cc1cccc2sc(N(Cc3cccnc3)C(=O)C3CCCCC3)nc12	none (no result: Tau filament bind, Luciferase inh)
Fc1ccc(Nc2nc(-c3ccoc3)nc3ccccc23)cc1	Tau filament bind 13µM
CCOC(=O)C1CCN(C(=O)Nc2ccc3nc(-c4ccco4)c(-c4ccco4)nc3c2)CC1	Tau filament bind 0.794µM
CN1CCN(CN2C(=O)C3C4C=CC(C3C2=O)C2C3C(=O)N(CN5CCN(C)CC5)C(=O)C3C42)CC1 (configuration not stated)	none
CN(C)C1CCN(C(=O)c2ccc(-n3c(=O)c(=O)[nH]c4ccccc43)cc2)C1 (configuration not stated)	none (no result: Tau filament bind, Luciferase inh, Peg3 imprint)
Cc1noc(-c2ccc(N3CCCCC3C)c([N+](=O)[O-])c2)n1 (configuration not stated)	none (no result: Tau filament bind, Luciferase inh)
c1cn(CCCNc2ncnc3nc[nH]c23)cn1	p53ts 32C tox inconclusive, Luciferase inh 2.51µM
CC(C)(C)c1ccc(Cn2nnc3c(=O)[nH]c(C4CCCN(C(=O)Cc5cccs5)C4)nc32)cc1 (configuration not stated)	none
Cc1cc(NC(=O)Nc2ccc(N(C)C)cc2)c2cc(F)cc(F)c2n1	Tau filament bind 31.6µM
Cc1ccc(CSc2nnc(-c3cccs3)n2C)cc1	none
NC(=O)c1c(NC(=O)c2cccs2)sc2c1CCCCCC2	p53ts 32C tox inconclusive, Luciferase inh 7.9µM, p53ts 39C kill inconclusive
COc1cccc(C(=O)Nc2ccccc2-c2nnc(-c3cc(OC)ccc3Br)o2)c1	none (no result: Tau filament bind, Luciferase inh)
CC(C)Cn1c2nc3ccccc3nc2c2c(=O)n(CCN3CCOCC3)cnc21	Tau filament bind 25.1µM
O[C@@H](c1cc(C(F)(F)F)nc2c(Cl)cc(Cl)cc12)[C@@H]1CCCCN1	none (no result: Peg3 imprint)
CCc1ccc(NC(=O)c2cc3ccccn3n2)cc1	p53ts 32C tox 6.3µM, p53ts 39C kill 3.2µM (no result: Tau filament bind, Luciferase inh)
COc1ccccc1-c1nccc(Nc2ccc(F)cc2)n1	Tau filament bind 16µM
Cc1nnc(SCCn2c(N3CCCC(C)C3)nc3c2c(=O)n(C)c(=O)n3C)s1 (configuration not stated)	p53ts 32C tox 5.01µM, p53ts 39C kill 6.31µM
COc1cccc(Cn2c(=O)c(-c3ccc(Cl)cc3)nc3cnc(N4CCNCC4)nc32)c1	Tau filament bind 4µM, p53ts 32C tox 13µM, p53ts 39C kill inconclusive
Cc1csc(NC(=O)c2sc3nc(-c4cccs4)ccc3c2N)n1	Luciferase inh 20µM
COc1ccccc1CNC(=O)C(NS(=O)(=O)c1cccs1)C(C)C (configuration not stated)	none (no result: Tau filament bind, Luciferase inh)
COc1ccc2c(c1)-c1nc(NC(=O)c3ccco3)sc1CC2	none
CCN(CC)CCCNC(=O)c1ccc(Cc2nc3ccccc3[nH]2)cc1	none (no result: Tau filament bind, Luciferase inh, Peg3 imprint)
c1ccc(CNc2nc(-c3ccoc3)nc3ccccc23)cc1	Tau filament bind 16µM
N#CC(C(=O)OC1CCCCC1)c1nc2ccccc2nc1N1CCCCC1 (configuration not stated)	none
CC(C)(C)n1ncc2c(=O)n(CC(=O)c3ccc(Cl)cc3)cnc21	Luciferase inh 20µM
COc1ccc2[nH]c(C(=O)O)c(NS(=O)(=O)c3ccc(OC)c(OC)c3)c2c1	Tau filament bind 20µM
COc1cccc(Cn2c(=O)c(C)nc3cnc(OCc4ccccc4)nc32)c1	Tau filament bind 32µM (no result: Peg3 imprint)
Nc1nnc(SCc2ccc(Cl)cc2)s1	none (no result: Tau filament bind, Luciferase inh, Peg3 imprint)
Cc1cccc(CNc2nc(-c3ccoc3)nc3ccccc23)c1	Tau filament bind 16µM
Nc1cc(-c2ccccc2)ccc1O	Tau filament bind 25µM, Luciferase inh inconclusive
Cc1noc(C)c1-c1nccc(Nc2ccc(F)cc2)n1	Peg3 imprint inconclusive
CCCN1Cc2cccc(C(=O)Nc3ccc(OC)c(OC)c3)c2C1=O	none
Cc1[nH]c2ccccc2c1SCC(=O)N1CCOCC1	p53ts 39C kill 12.6µM
Cc1ccccc1Nc1cc(C(=O)NCc2cccs2)c2ccccc2n1	none (no result: Tau filament bind, Luciferase inh)
COCCn1c(C)cc(C(=O)CSc2ccc(NC(C)=O)cc2)c1C	p53ts 32C tox inconclusive, p53ts 39C kill 13µM
Cc1ccc(-c2nc3nc4ccccc4nc3n2Cc2ccco2)cc1	Tau filament bind 15.8µM, p53ts 32C tox 12.6µM, Luciferase inh 10µM, p53ts 39C kill 12.6µM
CN(C)c1ccc(-c2nccc(NCc3cccs3)n2)cc1	p53ts 32C tox 7.9µM, Luciferase inh 0.5µM, p53ts 39C kill 5µM
O=C(Nc1cnc(N2CCC(N3CCCCC3)CC2)c(C(=O)O)c1)c1ccc(Br)cc1	none (no result: Tau filament bind, Luciferase inh)
CCCOc1ccc(C2c3c(oc4ccccc4c3=O)C(=O)N2c2ccc(C)cn2)cc1OCC (configuration not stated)	none (no result: Tau filament bind, Luciferase inh)
Cc1ccc(/C=C/c2onc(C)c2S(=O)(=O)N2CCC(C(=O)N3CCC(N(C)C(C)C)CC3)CC2)cc1	p53ts 32C tox inconclusive, p53ts 39C kill 20µM (no result: Tau filament bind, Luciferase inh)
Fc1ccc(Nc2nc(-c3ccncc3)nc3ccccc23)cc1F	none (no result: Tau filament bind, p53ts 32C tox, Luciferase inh, Peg3 imprint)
CN[C@@H]1[C@H](O)[C@H](NC)[C@H]2O[C@@]3(O)C(=O)C[C@@H](C)O[C@H]3O[C@@H]2[C@H]1O	none (no result: Tau filament bind, Luciferase inh)
Cc1nc(NCc2ccccn2)c2ccccc2n1	none
CCCC(=O)Nc1cccc(-c2nc3cc(C)c(C)cc3o2)c1C	p53ts 32C tox 2µM, p53ts 39C kill 2.51µM (no result: Tau filament bind, Luciferase inh)
Cc1ccc(OC(=O)CSc2nnc(-c3ccc4c(c3)OCO4)o2)cc1	none (no result: Tau filament bind, Luciferase inh)
COc1cc(C2c3c(oc4cc(C)c(C)cc4c3=O)C(=O)N2c2cc(C)ccn2)ccc1O (configuration not stated)	Tau filament bind 5.01µM
COc1ccc(C(=O)c2cn(Cc3ccc(F)cc3)c3ccc(C)cc3c2=O)cc1	none (no result: Tau filament bind, Luciferase inh)
O=C(c1ccc(Cl)cc1)N1CCCCC(Sc2nnc(-c3ccc4c(c3)OCO4)o2)C1=O (configuration not stated)	p53ts 32C tox 7.9µM, Luciferase inh 13µM, p53ts 39C kill inconclusive
CC1CCN(C(=O)CSc2c3c(nc4ccc(Cl)cc24)CCCC3)CC1	p53ts 32C tox inconclusive, p53ts 39C kill inconclusive (no result: Tau filament bind, Luciferase inh)
Cc1ccc(N2CCN(C(=S)c3ccc(N(C)C)cc3)CC2)cc1	Tau filament bind 13µM
Cc1cccn2c(=O)c3cc(C(=O)NC(C)C)c(=N)n(Cc4ccncc4)c3nc12	none
COc1cccc(OCc2nc3ccccc3n2CCOc2ccccc2)c1	none (no result: Tau filament bind, Luciferase inh)
Cc1ccc(C(=O)NCC(c2ccc(Cl)cc2)N2CCCCC2)cc1 (configuration not stated)	p53ts 32C tox inconclusive, Peg3 imprint inconclusive (no result: Tau filament bind, Luciferase inh)
COc1ccc(C(=O)Nc2nc(-c3cccs3)cs2)cc1	Luciferase inh 15.8µM
O=C(NCC(c1cccnc1)N1CCc2ccccc2C1)C(=O)Nc1ccccc1 (configuration not stated)	none (no result: Tau filament bind, Luciferase inh)
c1ccc(CNc2ccc3ccccc3n2)nc1	p53ts 32C tox inconclusive, Luciferase inh 25µM, p53ts 39C kill inconclusive

Assay outcomes deposited in PubChem BioAssay by National Center for Advancing Translational Sciences (NCATS).
